# Laboratory results published in article PMC4336329 (PLoS ONE, 2015).
# Hit rate of the full screen: of about 310,000 compounds, about 14,000 (4.5%) showed an effect of 50% or more. The effect is printed as a negative number. The list comes from a sample in which strong results are over-represented; it also holds similar structures and randomly drawn compounds.
# Biological target: human ether-à-go-go-related gene (hERG) potassium channel (human, UniProt Q12809)
# Experiment: primary screen, population patch clamp on CHO cells stably expressing hERG; higher = less effect of the substance
# 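Note: peak tail current of the secondary pulse compared with the same well before compound.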
# Sequence of human ether-à-go-go-related gene (hERG) potassium channel (Q12809 whole entry, looked up): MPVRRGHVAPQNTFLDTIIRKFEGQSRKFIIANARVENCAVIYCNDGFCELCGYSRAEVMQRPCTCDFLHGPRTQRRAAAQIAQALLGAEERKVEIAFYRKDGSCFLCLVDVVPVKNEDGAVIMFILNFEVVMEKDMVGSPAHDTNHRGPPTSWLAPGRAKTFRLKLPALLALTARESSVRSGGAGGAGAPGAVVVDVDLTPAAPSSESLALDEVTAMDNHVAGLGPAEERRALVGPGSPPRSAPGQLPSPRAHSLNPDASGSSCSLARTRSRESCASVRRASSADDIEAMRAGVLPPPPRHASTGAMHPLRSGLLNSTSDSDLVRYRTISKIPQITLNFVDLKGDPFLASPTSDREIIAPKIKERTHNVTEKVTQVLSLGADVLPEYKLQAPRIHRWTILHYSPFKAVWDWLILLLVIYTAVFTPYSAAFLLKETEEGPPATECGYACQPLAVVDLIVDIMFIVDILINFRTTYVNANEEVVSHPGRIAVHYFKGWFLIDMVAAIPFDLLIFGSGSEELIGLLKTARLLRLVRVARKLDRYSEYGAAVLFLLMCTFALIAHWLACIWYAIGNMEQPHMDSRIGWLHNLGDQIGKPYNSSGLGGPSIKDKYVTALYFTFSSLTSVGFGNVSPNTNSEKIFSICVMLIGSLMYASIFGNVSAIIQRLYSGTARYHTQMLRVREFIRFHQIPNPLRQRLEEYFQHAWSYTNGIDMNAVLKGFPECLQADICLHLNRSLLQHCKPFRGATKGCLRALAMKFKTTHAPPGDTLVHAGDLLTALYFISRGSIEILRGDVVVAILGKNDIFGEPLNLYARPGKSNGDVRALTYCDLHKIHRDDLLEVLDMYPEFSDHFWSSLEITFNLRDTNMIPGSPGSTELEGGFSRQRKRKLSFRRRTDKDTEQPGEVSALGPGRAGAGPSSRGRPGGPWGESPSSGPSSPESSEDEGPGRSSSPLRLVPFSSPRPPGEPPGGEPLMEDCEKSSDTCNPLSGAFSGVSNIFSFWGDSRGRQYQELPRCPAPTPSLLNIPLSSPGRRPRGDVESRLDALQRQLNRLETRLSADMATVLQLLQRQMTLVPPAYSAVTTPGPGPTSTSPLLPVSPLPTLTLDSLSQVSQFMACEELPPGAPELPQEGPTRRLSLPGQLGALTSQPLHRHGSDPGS
row,Structure (SMILES),"hERG current change (%, negative = inhibition) at 10uM [%]"
1,CCn1c(SCc2nc3ccccc3s2)nnc1-c1cccs1,-60
2,O=c1[nH]c(CN2CCN(C/C=C/c3ccccc3)CC2)nc2cc(Cl)ccc12,-106
3,O=C1NC(=O)C2(CCC(C(=O)O)C2)N1 (stereo not drawn),19.3
4,CCN1CCN(C(=O)c2sc3nc(C)nc(N4CCC(C)CC4)c3c2C)CC1,-8.16
5,Cc1nnc2ccc(N3CCN(C(=O)c4ccccc4)CC3)nn12,-0.844
6,Cc1ccc(OCC(=O)NCCNC(=O)COc2ccc(C)cc2)cc1,9.34
7,Cc1ccc(-c2nc3cnccn3c2Nc2ccc3c(c2)OCCO3)o1,-23.8
8,CCc1ccc(CN(C)CCc2ccccn2)cc1,-62.6
9,O=C(CCC(=O)N/N=C/c1ccc(Br)s1)NCc1ccccc1,5.19
10,O=C(N/N=C/c1ccc(OC2CSC2)cc1)c1ccccc1,-13.6
11,CCCCc1cc(=O)oc2c(C)c(OCC(=O)NCCN3CCOCC3)ccc12,-82.1
12,Cc1nnc(-c2ccc(Cl)cc2)nc1NCCN(C)C,-38.9
13,Cc1ccsc1C(=O)C1CCCN(Cc2cn(C)nc2-c2ccccc2)C1 (stereo not drawn),-32.1
14,Cc1cc[n+](CC(=O)c2ccccc2)c2ccccc12.[Br-],-8.1
15,Cc1ccc(CNC(=S)Nc2ccc(C)c([N+](=O)[O-])c2)cc1,17.5
16,Cc1ccccc1NC(=O)CSc1nnc(-c2ccoc2C)n1CCc1ccccc1,-59.6
17,COC(=O)Cn1c2ccc(C)cc2c2nc(C)sc21,-7.39
18,CCCn1nc(NC(=O)CC(C)C)c2cc3ccccc3nc21,12
19,Cc1ccc(-c2nnc(Nc3ccc4c(c3)nc(C)n4C)c3ccccc23)cc1,5.03
20,Cl.Fc1ccccc1Nc1nc(Cl)nc(Cl)n1,7.69
21,CC1CCCCN1Cc1c(O)ccc2c(=O)c(-c3ccc(Cl)cc3)coc12 (stereo not drawn),-69.1
22,O=C(O)C(=O)O.c1ccc(CN2CCC(N3CCC(N4CCCCCC4)CC3)CC2)cc1,16.5

row,Structure (SMILES),"hERG current change (%, negative = inhibition) at 10uM [%]"
1,O=C(NCC(=O)N1CCN(Cc2ccccc2)CC1)c1ccc(Br)cc1,-53.5
2,CC(=O)NC12CC3CC(C)(C1)CC(NC(C)=O)(C3)C2,-11.4
3,Cc1[nH]c(-c2ccc(F)cc2)cc1C(=O)N1CCN(c2ccccc2)CC1,-58.8
4,Cl.c1ccc(CNc2nc(N3CCN(Cc4ccccc4)CC3)nc3ccccc23)cc1,-65.9
5,O=C(Nc1ccccn1)c1ccc2c(c1)OCCO2,11.5
6,O=C(CNC(=O)c1cc2c(n(-c3ccccc3)c1=O)CCCC2=O)c1ccccc1,-38.5
7,CCN(CC)CC(=O)Nc1ccc(-c2nc3cc(NC(=O)CN(CC)CC)ccc3o2)cc1,-18.1
8,COC(=O)c1c(NC(=O)CSc2nnc(Cn3nnc4ccccc43)n2C)sc(C)c1C,-62.7
9,CC1CCN(CCCCOc2ccccc2[N+](=O)[O-])CC1.O=C(O)C(=O)O,-26.3
10,Cc1ccc(-c2csc(NC(=O)C[n+]3cc(-c4ccccc4)n4c3CCC4)n2)cc1.[Cl-],-57
11,CCCOc1ccc(OCCN2CCCC(C)C2)cc1.O=C(O)C(=O)O (stereo not drawn),-52.2
12,CC1CCCN(S(=O)(=O)c2ccc3c(c2)c(=O)nc2ccc(Cl)cn23)C1 (stereo not drawn),-10.5
13,O=C1NCC(COc2ccc(Cl)cc2)O1 (stereo not drawn),48.4
14,CC(=O)n1cc(CO)c2ccccc21,9.03
15,CC1CCN(C(=O)CN2C(=O)C(=O)N(C)C2=O)c2ccccc2S1 (stereo not drawn),5.74
16,COc1ccc(N2CCN(C(=O)CSc3ccccc3)CC2)cc1,4.44
17,Cn1c(=O)c2c(nc(OCc3cccnc3)n2Cc2ccccc2)n(C)c1=O,-32.8
18,CCCCCCCCn1sccc1=O,-33.8
19,O=C(N/N=C/c1cn(-c2cccs2)nc1-c1ccccc1)c1ccc(O)cc1,13.8
20,CCCCOC(=O)Nc1cccc(Cl)c1C,-15.6
21,COC(=O)c1ccc(C(c2c(N)n(Cc3ccccc3)c(=O)n(C)c2=O)N2CCOCC2)cc1 (stereo not drawn),-57.9
22,COc1ccccc1NC(=S)N(c1ccccc1)C(C)C,6.18

row,Structure (SMILES),"hERG current change (%, negative = inhibition) at 10uM [%]"
1,CCCn1c(=O)[nH]c(=O)c2c1nc(-c1ccc(OC)c(Br)c1)n2CCOC,-20.1
2,O=C(c1ccco1)N1CCN(Cc2cc(=O)c(OCc3cccc(Cl)c3)co2)CC1,-74.7
3,Cn1cnc2cc(NCc3ccccc3O)ccc21,6.3
4,CCC(C)(C)NC(=O)Cn1c(-c2ccc(C)cc2)noc1=O,13.5
5,COc1ccc(S(=O)(=O)NCCc2cn3nc(C)c(C)nc3n2)cc1F,3.38
6,O=C(COc1ccccc1)N(Cc1ccco1)C1CCS(=O)(=O)C1 (stereo not drawn),-11.5
7,CC(C)CCN1CCN(Cc2ccc3nsnc3c2)CC1CCO (stereo not drawn),-42.6
8,Cc1cc(C(=O)Nc2nnc(C3CCCCC3)s2)cs1,-5.46
9,CC1CCN(C(=O)CN(c2ccccc2)S(=O)(=O)N(C)C)CC1,14.2
10,CCCCCC(=O)N1CCN(S(=O)(=O)c2ccc3c(c2)OCCCO3)CC1,-18.7
11,O=S(=O)(c1cccc(C(F)(F)F)c1)N1CCC(CO)(CCCc2ccccc2)CC1,-6.59
12,O=C(Nc1ccc2c(c1)OCO2)Nc1ccc(Cl)cc1Cl,9.53
13,CNC(=O)CNC(=O)Nc1ccc(Cl)c(Cl)c1,9.11
14,O=C(CSc1nc2[nH]ncc2c(=O)n1-c1ccc(Cl)c(Cl)c1)NCc1ccccc1Cl,-11.4
15,COc1ccc(C(=O)Nc2ccc3ccccc3n2)c(OC)c1OC,17.8
16,C[N+](C)(C)CCN1C(=O)CSC1=O.[I-],10.3
17,COc1ccc(CCCNC(=O)C2CCC(=O)N(CCc3cccc(F)c3)C2)cc1 (stereo not drawn),-53.1
18,COCCN(C(=O)COC(=O)c1nc(Cl)ccc1Cl)c1c(N)n(Cc2ccccc2)c(=O)[nH]c1=O,20.3
19,O=C(Nc1ccccc1)NC1CCN(Cc2c(F)cccc2Cl)CC1,7.91
20,CCN(CC(=O)NCc1ccc(Cl)cc1)C(=O)c1cc(OC)cc(OC)c1,-48.4
21,COc1ccc(S(=O)(=O)N2CCCCCC2)cc1NC(=O)CN1C(=O)NC(C)(c2ccccc2)C1=O (stereo not drawn),-31.4
22,COc1ccccc1-c1nn(-c2ccccc2)cc1C(=O)NCC(c1ccco1)N1CCCC1 (stereo not drawn),-53

row,Structure (SMILES),"hERG current change (%, negative = inhibition) at 10uM [%]"
1,Cc1cc(OCCSc2nnc(-c3cccs3)n2C)ccc1Cl,-22.5
2,O=C(O)CCSc1nnnn1-c1ccccc1,-1.42
3,O=C(NCCS(=O)(=O)N1CCN(c2ccccc2)CC1)c1ccccc1F,6.68
4,COc1ccc(S(=O)(=O)N(C)C)cc1NC(=O)COC(=O)CC1CCCC1,-72.8
5,CCC1CCCCN1c1nc2c(C=O)c(C)nn2c2ccccc12 (stereo not drawn),-12
6,O=c1[nH]c(N/N=C/c2ccccc2)nc2ccccc12,-14.9
7,O=C(NCc1ccccc1)C1=C[C@@H](c2ccc(Br)cc2)C[C@@H](OCCCCO)O1,-36.8
8,O=C(CCCCCNC(=S)Nc1ccc(Cl)cc1)C[N+](=O)[O-],12.9
9,COc1cccc(OCC(O)CN2CCC(Cc3ccccc3)CC2)c1.Cl (stereo not drawn),-70.4
10,O=C(COC(=O)c1ccccn1)Nc1ccccc1OC(F)F,6.71
11,CSc1cccc(NS(=O)(=O)c2ccc(-c3coc(C)n3)cc2)c1,22.6
12,COc1ccc(C(C)=O)cc1COC(=O)CCNS(=O)(=O)c1ccc(C)c(C)c1,-38.3
13,Br.CCCCCCCCn1ccc(=N)cc1,-27
14,COC(=O)c1ccc(NS(=O)(=O)c2ccc(SC)cc2)cc1,-2.34
15,O=c1[nH]c(=O)n(-c2ccc(Cl)cc2)c(O)c1C=NCCN1CCCCC1,2.13
16,CC(CN1CCOCC1)OC(=O)c1ccccc1Cl.Cl (stereo not drawn),12
17,CCCCNC(=S)NC(=O)c1ccc(Cl)cc1Cl,22.7
18,CCC1(c2ccc(F)cc2)NC(=O)N(CC(=O)N2c3ccccc3NC(=O)CC2C)C1=O (stereo not drawn),-58.4
19,Cc1ccc2c(CN3CC(C)CC(C)C3)cc(=O)oc2c1 (stereo not drawn),-2.89
20,O=CN1CCN(S(=O)(=O)c2ccc(Cl)c(C(=O)O)c2)CC1,-2.45
21,O=C(O)c1ccc(NC(=S)N2CCCCC2)cc1,19.8
